HT1080-NT tox: kills 2HG-producing HT-1080-NT fibrosarcoma cells | HT-1080-NT fibrosarcoma viability, CellTiter-Glo ATP luminescence, 48 h | Potency, µM (series often up to 46.1 µM), for inactives: at the highest dose activity, negative = less viability, usual class: cytotoxic | 360,000 tested, 1.6% active;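 further: NT is the 2HG producing partner of a matched IDH1 knockdown line; potency means the concentration at half of the fitted maximal effect; 0% = DMSO-treated cells and -100% = media-only wells without cells; nearly all actives have a fitted effect of over 55% in size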
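Luminescent CellTiter-Glo readout after 48 hours of compound exposure at 37 degrees C defined viability of HT-1080-NT cells. Activity was normalized to DMSO wells and cell-free media wells; concentration-response curves were fitted and assigned curve classes.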
DT40 TDP1 CPT: growth inhibition of DT40 Tdp1-/-;hTDP1 cells with camptothecin (screen for TDP1 inhibitors) | chicken DT40 Tdp1-/-;hTDP1 cells + 20 nM CPT, ATP luminescence, 48 h | 420,000 tested, 12% active | Potency, µM (doses to about 46.2 µM), for inactives: top-dose activity change, negative = growth inhibition, actives largely listed as inhibitors | AID 686979; further: potency means the concentration at half of the fitted maximal effect; nearly all actives have a fitted effect of over 55% in size
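Chicken DT40 Tdp1-/- cells stably complemented with human TDP1 were seeded at 400 cells/well in medium containing 20 nM camptothecin, exposed to pin-transferred compounds, and grown at 37 °C for at least 48 hr. Viability was read as ATP luminescence.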
uPA surface inh: inhibitors of cell surface uPA generation | cell surface uPA generation assay, qHTS | 330,000 tested, 0.31% active | Potency, µM (highest dose often 38.3 µM), without a hit: top-dose activity change, negative = inhibition, usual class: inhibitors; active means well fitted inhibition curve with a large enough effect; inconclusive means small, poorly fitted or top-dose-only effect; inactive means no such curve, though single readings can be large or run the other way; tested in mouse RAW 264.7 cells; further: potency means the concentration at half of the fitted maximal effect; nearly all actives have a fitted effect of over 55% in size
HT1080 IDH1KD tx: kills HT-1080 cells with IDH1 knockdown; HT-1080 IDH1 knockdown viability, ATP luminescence, 48 h; Potency, µM (doses to about 46.1 µM), without a hit: at the highest dose activity, negative = toxicity, hits mostly cytotoxic; 360,000 tested, 2% active; AID 686971;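 further: potency means the concentration at half of the fitted maximal effect; 0% = DMSO wells and -100% = cell-free medium wells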
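Knockdown cells (IDH1KD HT-1080) received compounds 2 h after plating at 750 cells/well and were kept 48 h at 37 °C in 5% FBS RPMI. A CellTiter-Glo luminescence read gave % activity for curve fitting.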
DT40 TDP1 no CPT: qHTS for Inhibitors of human tyrosyl-DNA phosphodiesterase 1 (TDP1): qHTS in cells in absence of CPT. DT40 Tdp1-/- hTDP1 cells, no CPT, ATP luminescence, 48 h. 420,000 tested, 15% active. Potency, µM (series often up to 46.2 µM), inactives show at the top dose activity change, negative = growth inhibition, hits mostly inhibitors; further: potency means the concentration at half of the fitted maximal effect; nearly all actives have a fitted effect of over 55% in size
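Cells were dispensed at 400 per well, compounds added by pin tool, plates incubated ≥48 hr at 37 °C, then CellTiter-Glo added for 30 min at room temperature before luminescence reading. Line: DT40 Tdp1-/- complemented with hTDP1; camptothecin omitted.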
IL1B secr inh: inhibitors of inflammasome signaling (IL-1 beta secretion). activity change, % at 57.5 µM. THP-1 LPS/ATP IL-1B secretion, AlphaLISA, 16 h; active compounds read low. 360,000 tested, 4.7% active; in the data active means activity change below about -50%; inconclusive means mostly about -30% to -49%
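THP-1 cells pretreated 1 hr with compounds (up to 57.5 uM final), then stimulated with LPS (250 ng/mL final) plus ATP (1.25 mM final); secreted IL-1B measured by AlphaLISA after 16 hr, decreased signal indicating inhibition.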
Starred values were filed as active, the others as inactive; ? = inconclusive; . = no result shown. The list is not random: actives were taken first. Their share in the collection is about 19%. Unless noted, the call rests on the fitted dose curve; in most records, active means well fitted curve in the direction sought with a large enough effect; inconclusive means small, poorly fitted or top-dose-only effect, or another doubt; inactive means no such curve, though single readings can be large; an effect the other way counts as inactive or inconclusive. Unless noted, on the % scale 0 is the no-effect control and ±100 the full control effect.

SMILES	HT1080-NT tox	DT40 TDP1 CPT	uPA surface inh	HT1080 IDH1KD tx	DT40 TDP1 no CPT	IL1B secr inh
CCOC(=O)N1CCN(C(=O)c2ccc(Oc3ccc([N+](=O)[O-])cc3)cc2)CC1	-1%	16µM*	-10%	-18%	23µM*	-11
COc1ccc(Cl)cc1N(CC(=O)NCCSCc1ccccc1)S(C)(=O)=O	-12%	-3%	-1%	-1%	-8%	-19
CC(=O)c1ccccc1OCC(O)CN1CCN(c2ccccn2)CC1 (configuration not stated)	0%	-106%	3%	24%	-97%	3
COc1cc(C(CC(=O)NCc2ccccc2)N2Cc3ccccc3C2=O)cc(OC)c1OC (configuration not stated)	.	-21%	.	.	-29%	.
COc1ccc(Cl)cc1NC(=O)C(C)OC(=O)C1=NNC(=O)CC1 (configuration not stated)	-2%	-13%	9%	-3%	-16%	-4
Cc1ccc(NC(=O)COC(=O)c2cccc(C)c2[N+](=O)[O-])cc1S(=O)(=O)N1CCCCC1	-8%	16µM*	1%	-5%	?	0
Cc1ccc(NC(=O)c2ncn(CCCNCC(C)c3ccccc3)n2)cc1C (configuration not stated)	-17%	?	-29%	-14%	?	-10
CN(C)S(=O)(=O)c1cccc(C(=O)N(Cc2ccc(F)cc2)Cc2ccco2)c1	-11%	?	0%	-9%	?	-10
N#C/C(=C/c1ccc(Cl)cc1)c1nc(-c2ccc(Br)cc2)cs1	.	2%	.	.	-21%	.
Cc1nn(CCCC(=O)Nc2cc(C(F)(F)F)ccc2Cl)c(=O)c2c1sc1ccccc12	.	-24%	.	.	-2%	.
Cc1cc(NC(=O)c2ccc(Br)o2)ccc1NC(=O)c1ccco1	?	15µM*	-3%	?	16µM*	.
CCOC(=O)N1CCN(C(=O)C2CCCN(Cc3nc(-c4ccc(Cl)cc4)oc3C)C2)CC1 (configuration not stated)	?	9.2µM*	?	-22%	5.8µM*	?
O=C(Nc1cccc(-c2nnco2)c1)c1cccs1	12%	2%	0%	20%	-25%	-19
CCCCC(=O)N1CCc2cc(OC)c(OC)cc2C1COc1ccc(C(=O)OCC)cc1 (configuration not stated)	.	?	.	.	18µM*	.
CCOC(=O)CNc1ccc(C(=O)OCC)cc1[N+](=O)[O-]	1%	-5%	0%	-2%	-27%	0
Cc1cc(C(=O)N/N=C/c2ccc(N(C)C)o2)cs1	-13%	23µM*	-21%	-21%	16µM*	11
O=C(Nc1ccccc1)N1CC=C(c2ccc(F)cc2)CC1	-8%	?	2%	-6%	13µM*	0
O=C1c2ccccc2C(=O)c2c1ccc(C(=O)N1CCCCC1)c2NCCO	5%	?	2%	17%	?	-7
COC(CN(C(=O)CCl)C(C(=O)NC1CCCCC1)c1ccc(C)cc1)OC (configuration not stated)	8%	16µM*	-6%	8%	13µM*	-93*
C=C(C)Cn1c(=O)c2c(nc3n2CCN3c2cc(C)cc(C)c2)n(C)c1=O	.	-24%	.	.	23µM*	.
CC(C)(C)OC(=O)N1CCC(c2c(C(=O)N3CCN(C(=O)c4ccco4)CC3)cnn2-c2ccc(F)cc2)CC1	16%	-10%	1%	6%	11%	5
COc1ccc(C(=O)NCCNc2ccc([N+](=O)[O-])cc2)cc1	-2%	-26%	3%	1%	?	-7
COc1ccc(NC(=O)c2c(C)oc3ccc(O)c(CN4CCCC(C)C4)c23)cc1Cl (configuration not stated)	.	23µM*	.	.	16µM*	.
CCC(=O)Nc1ccc2c(c1)OC[C@@H](C)N(Cc1ccccc1F)C[C@@H](C)[C@@H](OC)CN(C)C2=O	11%	-29%	.	16%	-15%	1
CC(=O)N1c2ccc(S(=O)(=O)N3CCCCCC3)cc2CC1C(=O)NCc1ccccc1F (configuration not stated)	.	-31%	.	.	-18%	.
SMILES	HT1080-NT tox	DT40 TDP1 CPT	uPA surface inh	HT1080 IDH1KD tx	DT40 TDP1 no CPT	IL1B secr inh
O=C(COc1ncnc2ccccc12)c1ccc2c(c1)OCCO2	12%	0%	-5%	7%	?	-15
COC(=O)c1cc2sccc2n1Cc1nc(-c2ccc(OC)cc2)oc1C	-24%	?	-8%	?	-26%	23
COC(=O)[C@H](Cc1ccccc1)NC(=O)c1cc(COc2c(F)cccc2F)on1	-14%	-24%	-10%	-7%	-13%	14
Cc1csc(NC(=O)CSc2nc(C(C)C)nc3ccccc23)n1	?	?	-7%	-25%	12µM*	-96*
O=C(Nc1ccccc1Cl)c1ccc(C(=O)Nc2ccccc2Cl)cc1	-2%	4%	6%	-4%	-1%	1
CCOC(=O)C1=C[C@@H](C2CCCCC2)N(S(=O)(=O)c2ccc([N+](=O)[O-])cc2)[C@H]1c1ccccc1	?	21µM*	.	8.2µM*	?	-19
COc1ccc(CSc2cccc3cccnc23)cc1[N+](=O)[O-]	-2%	?	2%	-1%	16µM*	-3
CC(C)Cn1c(N)c(C(=O)COC(=O)c2ccncc2)c(=O)n(C)c1=O	0%	-21%	1%	-1%	?	7
CC(C)(C)OC(=O)N1CCC(c2c(C(=O)NCc3cccc(Cl)c3)cnn2-c2ccc(F)cc2)CC1	.	?	.	.	13µM*	.
O=C(Nc1cccc(S(=O)(=O)Nc2ccc(SC(F)F)cc2)c1)C1CCC1	15µM*	?	1%	-16%	?	-1
Cc1cc(OC(C)C(=O)N2C[C@H]3C[C@@H](C2)c2cccc(=O)n2C3)c2c(C)c(C)c(=O)oc2c1 (some centres not stated)	0%	18%	-4%	3%	11%	1
